For 8 compounds, residual activity results are on record in ChEMBL document CHEMBL2218924, “A broad activity screen in support of a chemogenomic map for kinase signalling research and drug discovery” (Biochem J, 2013).

Test [1] has as its target Insulin receptor (Homo sapiens) (UniProt P06213). Conditions: at 10 µM.
Test [2] shares this target. The following applies: at 1 µM.
Test [3] shares this target. Conditions: at 10 µM. This is another data set of the same source.
The target of test [4] is Interleukin-1 receptor-associated kinase 1 (Homo sapiens) (UniProt P51617). The following applies: at 10 µM.
The target of test [5] is T1, Interleukin-1 receptor-associated kinase 4 (Homo sapiens) (UniProt Q9NWZ3).
T1 sequence (whole entry): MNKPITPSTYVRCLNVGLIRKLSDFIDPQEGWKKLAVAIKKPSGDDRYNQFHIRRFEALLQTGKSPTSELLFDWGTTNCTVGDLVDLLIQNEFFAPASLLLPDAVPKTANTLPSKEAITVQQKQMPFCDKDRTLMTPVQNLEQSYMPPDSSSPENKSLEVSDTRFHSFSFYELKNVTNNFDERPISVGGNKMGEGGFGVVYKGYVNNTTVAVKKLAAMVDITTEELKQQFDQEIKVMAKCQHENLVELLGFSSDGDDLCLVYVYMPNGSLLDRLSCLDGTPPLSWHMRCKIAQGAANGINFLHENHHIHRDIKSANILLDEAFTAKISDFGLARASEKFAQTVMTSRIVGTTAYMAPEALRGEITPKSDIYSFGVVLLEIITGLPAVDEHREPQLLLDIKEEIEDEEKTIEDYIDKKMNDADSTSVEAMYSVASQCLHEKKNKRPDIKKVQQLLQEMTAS
The following applies: at 1 µM.

Test [6] has as its target T1, Interleukin-1 receptor-associated kinase 4 (Homo sapiens). The following applies: at 10 µM.
In test [7] the target is Insulin receptor-related protein (Homo sapiens) (UniProt P14616). Conditions: at 1 µM.
For test [8] the target is unchanged. Conditions: at 10 µM.
For test [9], the target named is T2, Tyrosine-protein kinase ITK/TSK (Homo sapiens) (UniProt Q08881).
T2 sequence (whole entry): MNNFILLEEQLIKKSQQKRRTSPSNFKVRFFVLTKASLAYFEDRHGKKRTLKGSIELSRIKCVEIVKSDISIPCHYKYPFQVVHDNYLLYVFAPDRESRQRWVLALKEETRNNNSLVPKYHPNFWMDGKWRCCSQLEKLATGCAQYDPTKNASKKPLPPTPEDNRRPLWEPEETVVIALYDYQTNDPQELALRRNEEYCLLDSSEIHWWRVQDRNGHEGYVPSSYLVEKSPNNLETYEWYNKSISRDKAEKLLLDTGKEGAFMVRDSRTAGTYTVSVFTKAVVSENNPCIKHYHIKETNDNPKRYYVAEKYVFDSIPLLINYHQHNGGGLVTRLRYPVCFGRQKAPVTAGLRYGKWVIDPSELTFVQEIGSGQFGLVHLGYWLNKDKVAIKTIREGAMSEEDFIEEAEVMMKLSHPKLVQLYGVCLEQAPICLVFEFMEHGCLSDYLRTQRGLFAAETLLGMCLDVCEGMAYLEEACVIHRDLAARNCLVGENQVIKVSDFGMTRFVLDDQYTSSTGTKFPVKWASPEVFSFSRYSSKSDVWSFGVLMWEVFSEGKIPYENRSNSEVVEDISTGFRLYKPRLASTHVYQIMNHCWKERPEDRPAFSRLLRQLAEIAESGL
The following applies: at 1 µM.

The target in test [10] is T2, Tyrosine-protein kinase ITK/TSK (Homo sapiens). Conditions: at 10 µM.
For test [11], the target named is Tyrosine-protein kinase JAK2 (Homo sapiens) (UniProt O60674). Conditions: at 1 µM.
The target is the same in test [12]. The following applies: at 10 µM.
Test [13] deals with T3, Tyrosine-protein kinase JAK3 (Homo sapiens) (UniProt P52333).
T3 sequence (whole entry): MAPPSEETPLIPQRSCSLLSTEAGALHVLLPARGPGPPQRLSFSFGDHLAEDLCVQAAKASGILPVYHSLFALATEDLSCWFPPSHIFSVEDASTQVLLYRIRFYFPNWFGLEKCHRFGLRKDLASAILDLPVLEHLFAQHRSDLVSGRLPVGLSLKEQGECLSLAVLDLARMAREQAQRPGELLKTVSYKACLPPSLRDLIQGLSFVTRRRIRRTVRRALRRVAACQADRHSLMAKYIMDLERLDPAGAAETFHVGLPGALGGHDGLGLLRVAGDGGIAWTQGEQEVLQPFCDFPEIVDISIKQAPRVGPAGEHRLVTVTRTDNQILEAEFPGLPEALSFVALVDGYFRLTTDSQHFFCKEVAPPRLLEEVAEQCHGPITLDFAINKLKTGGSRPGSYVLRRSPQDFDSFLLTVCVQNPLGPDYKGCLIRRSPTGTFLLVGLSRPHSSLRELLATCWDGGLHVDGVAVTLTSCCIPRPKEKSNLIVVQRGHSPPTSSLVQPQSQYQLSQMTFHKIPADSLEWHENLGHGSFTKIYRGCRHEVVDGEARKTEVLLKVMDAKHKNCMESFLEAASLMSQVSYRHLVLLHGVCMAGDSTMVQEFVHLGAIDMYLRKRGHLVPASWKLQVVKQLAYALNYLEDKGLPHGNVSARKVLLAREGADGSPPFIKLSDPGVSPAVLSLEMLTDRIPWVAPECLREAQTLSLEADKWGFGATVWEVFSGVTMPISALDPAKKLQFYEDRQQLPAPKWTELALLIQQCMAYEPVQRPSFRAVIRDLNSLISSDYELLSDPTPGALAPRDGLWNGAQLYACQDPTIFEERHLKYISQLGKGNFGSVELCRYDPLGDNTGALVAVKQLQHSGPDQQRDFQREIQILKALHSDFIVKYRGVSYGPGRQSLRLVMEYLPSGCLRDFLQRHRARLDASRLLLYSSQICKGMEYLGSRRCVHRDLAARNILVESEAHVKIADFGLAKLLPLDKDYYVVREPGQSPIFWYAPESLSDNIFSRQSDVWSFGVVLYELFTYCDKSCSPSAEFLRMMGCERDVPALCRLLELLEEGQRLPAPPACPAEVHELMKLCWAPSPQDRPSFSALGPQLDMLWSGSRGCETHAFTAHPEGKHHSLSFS
Conditions: at 1 µM.

The target of test [14] is T3, Tyrosine-protein kinase JAK3 (Homo sapiens). The following applies: at 10 µM.
Test [15] addresses Mitogen-activated protein kinase 8 (Homo sapiens) (UniProt P45983). Conditions: at 1 µM.
Test [16] has the same target. Conditions: at 10 µM.
Test [17] has as its target Mitogen-activated protein kinase 9 (Homo sapiens) (UniProt P45984). Conditions: at 1 µM.
For test [18] the target is unchanged. Conditions: at 10 µM.
Test [19] addresses Mitogen-activated protein kinase 10 (Homo sapiens) (UniProt P53779). The following applies: at 1 µM.
The target in test [20] is Interleukin-1 receptor-associated kinase 1 (Homo sapiens) (UniProt P51617). Conditions: at 1 µM.

Sequence of Tyrosine-protein kinase JAK2 (Homo sapiens) (O60674 whole entry): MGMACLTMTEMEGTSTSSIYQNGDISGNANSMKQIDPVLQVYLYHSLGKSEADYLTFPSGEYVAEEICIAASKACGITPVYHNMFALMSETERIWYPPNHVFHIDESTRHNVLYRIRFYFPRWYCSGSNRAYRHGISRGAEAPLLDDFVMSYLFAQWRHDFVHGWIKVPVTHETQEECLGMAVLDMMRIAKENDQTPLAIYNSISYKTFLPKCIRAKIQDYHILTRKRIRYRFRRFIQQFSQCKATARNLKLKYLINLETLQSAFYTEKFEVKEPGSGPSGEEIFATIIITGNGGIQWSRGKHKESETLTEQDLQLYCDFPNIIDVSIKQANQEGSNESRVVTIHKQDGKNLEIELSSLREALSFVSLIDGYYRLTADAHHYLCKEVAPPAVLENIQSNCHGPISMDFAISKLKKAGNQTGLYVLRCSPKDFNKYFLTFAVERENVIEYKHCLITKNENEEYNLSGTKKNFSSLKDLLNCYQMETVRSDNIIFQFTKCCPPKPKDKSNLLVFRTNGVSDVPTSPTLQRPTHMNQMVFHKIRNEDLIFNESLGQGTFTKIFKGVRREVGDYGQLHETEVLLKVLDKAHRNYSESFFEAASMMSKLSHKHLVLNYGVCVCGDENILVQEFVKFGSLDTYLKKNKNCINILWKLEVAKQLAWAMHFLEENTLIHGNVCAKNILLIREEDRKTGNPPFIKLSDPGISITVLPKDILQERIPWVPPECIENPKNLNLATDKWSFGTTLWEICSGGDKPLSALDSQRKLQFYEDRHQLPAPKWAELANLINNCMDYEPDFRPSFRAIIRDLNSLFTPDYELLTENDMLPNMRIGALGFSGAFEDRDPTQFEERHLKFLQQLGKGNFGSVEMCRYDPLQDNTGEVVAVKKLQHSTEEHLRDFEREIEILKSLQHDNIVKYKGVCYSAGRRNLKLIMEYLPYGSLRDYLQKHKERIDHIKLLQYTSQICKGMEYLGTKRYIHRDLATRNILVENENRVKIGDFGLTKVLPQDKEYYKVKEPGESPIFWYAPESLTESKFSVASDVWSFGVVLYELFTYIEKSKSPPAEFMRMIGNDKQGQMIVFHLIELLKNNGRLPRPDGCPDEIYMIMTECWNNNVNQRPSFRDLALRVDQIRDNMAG
Sequence of Interleukin-1 receptor-associated kinase 1 (Homo sapiens) (P51617 whole entry, looked up): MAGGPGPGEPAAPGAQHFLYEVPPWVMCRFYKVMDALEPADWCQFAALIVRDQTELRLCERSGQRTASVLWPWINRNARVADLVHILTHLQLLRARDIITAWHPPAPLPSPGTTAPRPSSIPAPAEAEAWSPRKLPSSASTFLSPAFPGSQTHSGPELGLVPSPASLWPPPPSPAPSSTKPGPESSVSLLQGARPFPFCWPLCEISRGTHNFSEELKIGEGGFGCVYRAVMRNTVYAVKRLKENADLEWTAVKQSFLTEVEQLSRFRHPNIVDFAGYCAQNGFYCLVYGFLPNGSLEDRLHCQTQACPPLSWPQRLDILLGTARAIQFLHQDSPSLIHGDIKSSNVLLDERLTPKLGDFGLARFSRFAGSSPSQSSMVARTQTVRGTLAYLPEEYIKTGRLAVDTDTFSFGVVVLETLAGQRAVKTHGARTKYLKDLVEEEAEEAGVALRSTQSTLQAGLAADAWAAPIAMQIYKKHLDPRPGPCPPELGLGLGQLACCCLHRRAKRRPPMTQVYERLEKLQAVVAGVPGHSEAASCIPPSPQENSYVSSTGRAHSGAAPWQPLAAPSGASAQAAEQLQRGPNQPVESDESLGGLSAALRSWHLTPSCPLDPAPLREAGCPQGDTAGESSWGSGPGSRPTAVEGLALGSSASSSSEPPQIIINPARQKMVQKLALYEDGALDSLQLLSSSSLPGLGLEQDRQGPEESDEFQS
Sequence of Mitogen-activated protein kinase 8 (Homo sapiens) (P45983 whole entry): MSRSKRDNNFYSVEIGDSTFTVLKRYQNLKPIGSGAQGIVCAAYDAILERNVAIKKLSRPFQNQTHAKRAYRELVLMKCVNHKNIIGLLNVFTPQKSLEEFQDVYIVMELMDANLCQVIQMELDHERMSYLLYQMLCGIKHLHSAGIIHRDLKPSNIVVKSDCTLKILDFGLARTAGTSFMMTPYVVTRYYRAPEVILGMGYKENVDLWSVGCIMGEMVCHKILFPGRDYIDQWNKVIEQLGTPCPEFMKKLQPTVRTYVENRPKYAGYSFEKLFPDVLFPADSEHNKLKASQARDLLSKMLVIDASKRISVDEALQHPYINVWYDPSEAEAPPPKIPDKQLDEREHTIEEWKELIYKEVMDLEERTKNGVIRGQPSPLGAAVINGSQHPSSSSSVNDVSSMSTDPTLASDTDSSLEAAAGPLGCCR
Sequence of Insulin receptor (Homo sapiens) (P06213 28-758 limits assumed): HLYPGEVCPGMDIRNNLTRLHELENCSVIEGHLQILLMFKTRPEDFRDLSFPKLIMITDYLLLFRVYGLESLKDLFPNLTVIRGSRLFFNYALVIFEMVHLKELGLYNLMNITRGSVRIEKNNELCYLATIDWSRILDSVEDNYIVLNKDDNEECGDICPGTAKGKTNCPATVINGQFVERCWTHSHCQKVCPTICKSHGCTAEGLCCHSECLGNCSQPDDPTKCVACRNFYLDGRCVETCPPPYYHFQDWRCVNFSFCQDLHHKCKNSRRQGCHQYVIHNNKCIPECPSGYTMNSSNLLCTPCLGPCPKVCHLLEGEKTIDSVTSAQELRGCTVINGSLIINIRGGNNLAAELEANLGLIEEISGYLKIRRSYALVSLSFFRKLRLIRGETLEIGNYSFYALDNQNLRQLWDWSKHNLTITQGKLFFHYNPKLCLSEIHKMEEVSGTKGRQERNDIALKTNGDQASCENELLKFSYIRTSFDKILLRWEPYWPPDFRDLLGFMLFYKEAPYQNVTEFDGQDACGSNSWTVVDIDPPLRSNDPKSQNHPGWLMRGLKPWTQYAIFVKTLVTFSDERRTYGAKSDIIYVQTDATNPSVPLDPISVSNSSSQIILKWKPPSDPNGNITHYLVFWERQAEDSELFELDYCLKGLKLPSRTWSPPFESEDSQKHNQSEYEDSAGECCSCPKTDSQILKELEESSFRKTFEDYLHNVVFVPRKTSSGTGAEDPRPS
Sequence of Insulin receptor (Homo sapiens) (P06213 763-1382 limits assumed): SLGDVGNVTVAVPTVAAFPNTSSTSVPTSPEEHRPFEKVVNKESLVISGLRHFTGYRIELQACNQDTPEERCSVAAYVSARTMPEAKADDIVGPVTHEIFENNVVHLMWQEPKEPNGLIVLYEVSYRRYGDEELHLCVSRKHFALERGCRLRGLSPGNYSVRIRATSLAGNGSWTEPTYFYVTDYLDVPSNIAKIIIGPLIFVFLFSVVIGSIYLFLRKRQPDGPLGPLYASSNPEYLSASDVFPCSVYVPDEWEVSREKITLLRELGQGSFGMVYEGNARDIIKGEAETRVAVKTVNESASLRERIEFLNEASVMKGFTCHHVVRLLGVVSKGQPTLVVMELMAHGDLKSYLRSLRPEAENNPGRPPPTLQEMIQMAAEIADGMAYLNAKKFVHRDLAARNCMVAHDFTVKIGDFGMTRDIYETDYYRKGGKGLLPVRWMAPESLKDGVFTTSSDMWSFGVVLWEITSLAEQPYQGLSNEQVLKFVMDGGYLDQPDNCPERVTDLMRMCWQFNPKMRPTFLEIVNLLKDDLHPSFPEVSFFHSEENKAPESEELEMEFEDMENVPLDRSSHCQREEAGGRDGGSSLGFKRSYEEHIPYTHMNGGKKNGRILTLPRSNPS
Sequence of Insulin receptor-related protein (Homo sapiens) (P14616 27-742 limits assumed): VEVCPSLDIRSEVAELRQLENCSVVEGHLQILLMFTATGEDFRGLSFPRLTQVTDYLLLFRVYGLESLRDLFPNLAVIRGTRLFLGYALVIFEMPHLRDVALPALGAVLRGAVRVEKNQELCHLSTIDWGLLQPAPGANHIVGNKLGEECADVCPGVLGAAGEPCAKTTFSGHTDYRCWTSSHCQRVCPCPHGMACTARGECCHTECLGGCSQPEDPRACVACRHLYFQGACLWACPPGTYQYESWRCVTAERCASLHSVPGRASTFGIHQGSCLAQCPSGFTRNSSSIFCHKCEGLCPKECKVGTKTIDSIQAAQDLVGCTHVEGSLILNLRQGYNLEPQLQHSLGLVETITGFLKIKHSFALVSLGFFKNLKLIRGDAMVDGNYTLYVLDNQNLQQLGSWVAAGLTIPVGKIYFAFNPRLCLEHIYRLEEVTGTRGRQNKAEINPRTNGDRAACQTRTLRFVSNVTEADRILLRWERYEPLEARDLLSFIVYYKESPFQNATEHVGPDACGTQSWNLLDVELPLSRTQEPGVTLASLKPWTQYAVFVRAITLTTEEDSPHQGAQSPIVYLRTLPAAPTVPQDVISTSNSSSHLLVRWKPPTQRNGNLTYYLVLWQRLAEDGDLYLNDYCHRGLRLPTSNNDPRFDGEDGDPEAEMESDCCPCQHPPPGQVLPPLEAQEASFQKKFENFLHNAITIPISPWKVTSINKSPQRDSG
Sequence of Insulin receptor-related protein (Homo sapiens) (P14616 747-1297 limits assumed): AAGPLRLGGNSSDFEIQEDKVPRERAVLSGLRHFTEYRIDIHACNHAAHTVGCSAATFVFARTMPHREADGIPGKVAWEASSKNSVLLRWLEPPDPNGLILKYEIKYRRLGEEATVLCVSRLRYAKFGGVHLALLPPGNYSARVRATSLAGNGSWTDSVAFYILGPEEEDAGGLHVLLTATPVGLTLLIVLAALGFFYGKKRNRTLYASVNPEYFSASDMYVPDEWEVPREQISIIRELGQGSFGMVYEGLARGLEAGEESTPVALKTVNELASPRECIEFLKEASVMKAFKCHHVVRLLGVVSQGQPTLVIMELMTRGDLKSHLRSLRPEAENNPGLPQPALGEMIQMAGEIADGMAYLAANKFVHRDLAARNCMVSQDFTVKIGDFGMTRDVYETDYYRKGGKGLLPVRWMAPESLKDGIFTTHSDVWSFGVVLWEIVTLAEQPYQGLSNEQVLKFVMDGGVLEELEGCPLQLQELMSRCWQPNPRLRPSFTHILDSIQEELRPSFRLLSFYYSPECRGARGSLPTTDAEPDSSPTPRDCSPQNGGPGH

Consider `CCN(CC)C(=O)c1ccc(Nc2nc(OCC3CCCCC3)c3nc[nH]c3n2)cc1`, for which the residual activity came to 143% in test [1]; 47% in test [2]; 7% in [3]; 35% in [4]; 57% in test [5]; 15% in [6]. Besides, the residual activity in test [7] was 69%; in [8], 1%; in test [9], 32%; in test [10] it was 2%; in test [11], 3%; in test [12], -1%. For the same compound, the residual activity in [13] was 7%; in [14] it was 1%; in test [15] it was 44%; in test [16], -11%; in test [17], 44%; in test [18], 0%. Besides, the residual activity in [19] amounted to 5%.
Consider `N#Cc1cnc2cnc(NCc3cccnc3)cc2c1Nc1ccc(F)c(Cl)c1`, for which the residual activity in test [1] turned out to be 123%; in test [2] it was 72%; in test [3], 52%; in test [20] it was 93%; in test [4], 103%; in test [5], 64%. Moreover, the residual activity was found to be 43% in test [6]; 90% in test [7]; 89% in test [8]; 72% in test [9]; 48% in test [10]; 96% in test [11]. Further, the residual activity came out at 94% in test [12]; 82% in test [13]; 81% in test [14]; 95% in test [17]; 97% in [18].
`Cc1cc2ncc(-c3ccccc3)nc2cc1C`: the residual activity in test [20] turned out to be 99%; in [4] it was 94%; in test [7], 124%; in test [8] it was 71%; in test [9], 93%; in test [11], 101%. For the same compound, the residual activity was 98% in [13]; 81% in [14]; 99% in test [16]; 108% in test [17]; 97% in test [18]; 108% in test [19].
For the compound `c1ccc(-c2n[nH]c3c2oc2ccccc23)cc1`, the residual activity in [20] was 96%; in [4], 98%; in [5], 91%; in [6] it was 68%; in [7], 141%; in test [8] it was 73%. In addition, the residual activity in [9] was 98%; in test [10], 66%; in test [13] it was 92%; in [14] it was 70%; in test [19] it was 59%.
As for `NC(=O)c1ccc2[nH]c(-c3ccc(Oc4ccc(Cl)cc4)cc3)nc2c1`, the residual activity is 108% in test [1]; 100% in test [2]; 94% in test [3]; 95% in test [20]; 82% in [4]; 80% in test [5]. For the same compound, the residual activity in [6] amounted to 79%; in test [7], 107%; in test [8], 101%; in [9], 102%; in test [10] it was 86%; in [11] it was 97%. Also, the residual activity in test [12] amounted to 115%; in [13], 105%; in test [14], 117%; in test [15], 97%; in test [16] it was 91%; in test [17], 88%. The residual activity in [18] worked out at 93%; in [19], 98%.
As to `O=C(O)c1ccc2c3c1cccc3c(=O)n1c3ccccc3nc21`, the residual activity in test [1] was found to be 110%; in test [2], 104%; in test [3], 85%; in [20], 35%; in [4], 3%; in test [5], 105%. In addition, the residual activity stood at 89% in test [6]; 125% in test [7]; 98% in test [8]; 107% in test [9]; 94% in test [10]; 100% in test [11]. The residual activity was found to be 40% in [12]; 46% in test [13]; 9% in test [14]; 105% in test [15]; 79% in test [16]; 83% in test [17]. Moreover, the residual activity in test [18] was determined as 55%; in test [19] it was 78%.
Turning to `Cn1cc(/C=C2\C(=O)Nc3ccc(S(N)(=O)=O)cc32)c2ccccc21`, the residual activity in [1] worked out at 95%; in test [2], 66%; in [3] it was 64%; in test [20], 1%; in test [4], 15%; in [5], 0%. In addition, the residual activity in test [6] is -1%; in [7] it was 124%; in test [8] it was 35%; in test [9], 8%; in test [10] it was 1%; in test [11] it was 53%. Further, the residual activity stood at 21% in test [12]; 45% in [13]; 11% in test [14]; 109% in test [15]; 95% in test [16]; 98% in test [17]. Besides, the results for the residual activity in test [18] and in [19] were 95% and 58%, respectively.
On to `O=C1c2ccccc2-[n+]2ccc3c([nH]c4ccccc43)c21`, for which the residual activity in [1] turned out to be 93%; in test [2], 101%; in test [3], 86%; in test [20] it was 106%; in [5] it was 79%; in [6], 78%. Also, the residual activity in [7] was found to be 101%; in [8], 92%; in test [9], 96%; in [10] it was 93%; in test [11], 95%; in [12] it was 101%. The residual activity in test [13] turned out to be 109%; in test [15] it was 97%; in test [16] it was 87%; in test [17], 92%; in test [18], 106%; in [19] it was 71%.
